Source: PubChem BioAssay AID1626 (SRMLSC, 2009)
About 2,000 (0.91%) of roughly 220,000 compounds were called active. Not shown: some 2% with an inconclusive outcome. Cut-off read from the data, not from the text of the source: inconclusive = inhibition above about 80% without an active follow-up result; inactive = below that; test concentration not stated here. Only a sample is shown. Entries with a potency or affinity are not part of this list.

test: M. tuberculosis H37Rv growth inhibitors, H37Rv strain (AID 1626); details: active compounds read high, concentration not given here;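 note: bacteria incubated seven days before Alamar blue readout; 0% = bacteria only wells and 100% = bacteria with antibiotic wells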

Q: Which inhibition does the source give for CCC1(C)Cc2c(sc3nnn(CC(=O)Nc4ccccc4)c(=O)c23)CO1 (stereo unspecified) here?
A: Its inhibition is -3.81% (inactive).

Q: Which inhibition does the source give for CCOc1ccc(NC(=O)C(CC(=O)O)Cc2ccccc2)cc1 (stereo unspecified) here?
A: The inhibition was -4.45% (inactive).

Q: With COc1ccccc1-c1nc(-c2cccc(C)c2)no1 as the compound, how does the inhibition read?
A: Its inhibition is 9.74% (inactive).

Q: Which inhibition does the source give for O=c1oc2ccccc2cc1-c1nc(-c2ccccc2)no1 here?
A: The inhibition was 23.2% (inactive).

Q: Which inhibition does the source give for O=c1oc2ccccc2cc1-c1ccccc1 here?
A: Its inhibition is -5.07% (inactive).

Q: With Cc1ccc(-c2csc(Cc3nc(-c4cc5ccccc5oc4=O)cs3)n2)cc1 as the compound, how does the inhibition read?
A: Its inhibition is -1.52% (inactive).

Q: For Cc1cccc(-c2noc(-c3ccoc3C)n2)c1, which inhibition is on record?
A: Its inhibition is 8.21% (inactive).

Q: For O=c1oc2ccccc2cc1-c1ccc(O)cc1, which inhibition is on record?
A: The inhibition was 30.4% (inactive).

Q: Which inhibition does the source give for COC(=O)c1sc(SC)c(S(=O)(=O)C(C)C)c1N/N=C(\C#N)C(=O)c1ccccc1 here?
A: Its inhibition is -10.6% (inactive).

Q: For COc1ccc(Cn2cc3c(-c4ccc(F)cc4)nnc-3c3cc(OC)c(OC)cc32)cc1, which inhibition is on record?
A: The inhibition was 64.8% (inactive).

Q: With CCOCC(=O)Nc1cc(Cl)ccc1C as the compound, how does the inhibition read?
A: The inhibition was -11.6% (inactive).

Q: Which inhibition does the source give for On1c(-c2ccccc2Cl)nc2ccccc21 here?
A: Its inhibition is 12.4% (inactive).

Q: With COc1ccc(CNC(=O)CC2C(=O)NCCN2CC(C)(C)C)c(OC)c1 (stereo unspecified) as the compound, how does the inhibition read?
A: The inhibition was -2.94% (inactive).

Q: Which inhibition does the source give for Cc1ccccc1OC(C)C(=O)NCc1cccnc1 (stereo unspecified) here?
A: The inhibition was 1.38% (inactive).

Q: For CCOC(=O)C1=C(CSCC(=O)OC)NC(=O)NC1c1cc(C)ccc1C (stereo unspecified), which inhibition is on record?
A: Its inhibition is 0.6% (inactive).

Q: For Cc1cc(C)nc(NC(=O)/C=C/c2ccccc2Cl)c1, which inhibition is on record?
A: The inhibition was 9.12% (inactive).

Q: For Cc1cc(C)nc(NC(=O)/C=C/c2ccccc2Cl)n1, which inhibition is on record?
A: The inhibition was -5.04% (inactive).

Q: With O=C(Cn1nc(-c2ccccc2)nc1-c1ccccc1)N1CCOCC1 as the compound, how does the inhibition read?
A: Its inhibition is -4.2% (inactive).

Q: With COC(=O)[C@@]1(Cc2ccc(F)cc2)[C@H]2c3cc(C(=O)N(C)C)n(Cc4ccccn4)c3C[C@H]2CN1C(=O)c1ccccc1 as the compound, how does the inhibition read?
A: The inhibition was 8.03% (inactive).

Q: For OC(COc1ccc2ccccc2c1)Cn1ccnc1 (stereo unspecified), which inhibition is on record?
A: Its inhibition is 51.7% (inactive).

Q: With CCOC(=O)N1CCN(C(=O)CSCC(=O)Nc2nc(-c3ccc(Cl)s3)cs2)CC1 as the compound, how does the inhibition read?
A: Its inhibition is 16.6% (inactive).

Q: For O=C(CSCC(=O)N1CCN(c2ccccc2)CC1)Nc1nc(-c2ccc(Cl)s2)cs1, which inhibition is on record?
A: Its inhibition is 8.45% (inactive).

Q: Which inhibition does the source give for OC(CNC1CCCC1)COc1ccc(-c2ccccc2)cc1 (stereo unspecified) here?
A: Its inhibition is 10.9% (inactive).

Q: Which inhibition does the source give for CCOc1ccc(OCC(O)CNC2CCN(Cc3ccccc3)CC2)cc1 (stereo unspecified) here?
A: Its inhibition is 1.56% (inactive).

Q: Which inhibition does the source give for O=C(OCc1ccc(C(=O)c2ccccc2)cc1)c1cccc(-c2nnc(-c3ccccc3)o2)c1 here?
A: The inhibition was 20.2% (inactive).

Q: For O=c1oc(-c2ccccc2NS(=O)(=O)c2ccc3ccccc3c2)nc2ccccc12, which inhibition is on record?
A: Its inhibition is 7.84% (inactive).

Q: For O=C(c1cc(-c2ccncc2)nc2ccc(Cl)cc12)N1CCN(Cc2ccc3c(c2)OCO3)CC1, which inhibition is on record?
A: Its inhibition is 0.94% (inactive).

Q: With CCOc1ccc(NC(=O)Cn2nnc3c(cnn3-c3ccc(F)cc3)c2=O)cc1 as the compound, how does the inhibition read?
A: The inhibition was 3.8% (inactive).

Q: Which inhibition does the source give for C/C(Cc1ccccc1)=N/NC(=O)CNC(=O)C(c1ccccc1)c1ccccc1 here?
A: The inhibition was -1.53% (inactive).

Q: With CCc1ccc(C2c3[nH]c4ccccc4c3CCN2C(=O)c2ccc(=O)n(C)n2)cc1 (stereo unspecified) as the compound, how does the inhibition read?
A: The inhibition was 37.1% (inactive).

Q: For CCc1ccc(C2c3[nH]c4ccccc4c3CCN2C(=O)c2cc[n+]([O-])cc2)cc1 (stereo unspecified), which inhibition is on record?
A: The inhibition was 7.89% (inactive).

Q: Which inhibition does the source give for CCNC(=O)N1CCN(C(=O)NCC)CC1 here?
A: Its inhibition is -2.46% (inactive).

Q: Which inhibition does the source give for Cc1cc(/C=N/n2cnnc2)c(C)n1-c1ccc(Cl)cc1 here?
A: The inhibition was 8.9% (inactive).

Q: For Cc1cc(/C=N/n2cnnc2)c(C)n1-c1ccc(Cl)cc1Cl, which inhibition is on record?
A: The inhibition was 12.1% (inactive).

Q: For CC(=O)Oc1ccc(C(=O)Nc2cc(NC(=O)c3ccc(OC(C)=O)cc3)cc(C(=O)NC(C)(C)C)c2)cc1, which inhibition is on record?
A: The inhibition was -1.93% (inactive).

Q: With CCN1CCC(O)(c2ccccc2)C(C(=O)c2ccccc2)C1 (stereo unspecified) as the compound, how does the inhibition read?
A: The inhibition was 50.9% (inactive).

Q: Which inhibition does the source give for CCCCN1CCC(O)(c2ccccc2)C(C(=O)c2ccccc2)C1 (stereo unspecified) here?
A: The inhibition was 5.96% (inactive).

Q: Which inhibition does the source give for O=S(=O)(N1CCOCC1)N1CCN(c2ccc(F)cc2)CC1 here?
A: The inhibition was -7.1% (inactive).

Q: For Cc1[nH]c(=O)[nH]c(=O)c1/C=C/C(=O)O, which inhibition is on record?
A: The inhibition was -8.34% (inactive).

Q: With Nc1c(C(=O)OCC(=O)NCc2ccccc2)[nH]c(=O)[nH]c1=O as the compound, how does the inhibition read?
A: Its inhibition is -4.41% (inactive).

Q: Which inhibition does the source give for CCOc1ccc2nc(SCC(=O)N(C)C)[nH]c2c1 here?
A: The inhibition was -11.1% (inactive).

Q: Which inhibition does the source give for CO/N=C(/CS(=O)Cc1ccc(Cl)cc1)c1ccc(Cl)cc1 (stereo unspecified) here?
A: The inhibition was 1.17% (inactive).

Q: Which inhibition does the source give for CCCNS(=O)(=O)c1ccc(OCC(=O)NCCC2=CCCCC2)cc1 here?
A: The inhibition was 13.8% (inactive).

Q: With COC(=O)COc1ccc(S(=O)(=O)NCCC2=CCCCC2)cc1 as the compound, how does the inhibition read?
A: The inhibition was 25.1% (inactive).

Q: With Cc1cccc(C)c1NC(=O)CNC(=O)CCC(=O)c1cccs1 as the compound, how does the inhibition read?
A: The inhibition was -5.43% (inactive).

Q: With CC(C)c1ccc(NC(=O)c2csnn2)cc1 as the compound, how does the inhibition read?
A: Its inhibition is -0.83% (inactive).

Q: With Cc1ccc(NC(=O)c2snc3ccc(Cl)cc23)cc1C as the compound, how does the inhibition read?
A: Its inhibition is 6.9% (inactive).

Q: For Cc1ccc(-c2nc3ccccc3n3nnnc23)cc1, which inhibition is on record?
A: Its inhibition is 4.17% (inactive).

Q: For Cc1ccc2nc(N3CCN(c4cccc(C)c4C)CC3)c3nnnn3c2c1, which inhibition is on record?
A: Its inhibition is -7.81% (inactive).

Q: With CC(C)CNC(=O)CN1C(=O)NC(Cc2c[nH]c3ccccc23)C1=O (stereo unspecified) as the compound, how does the inhibition read?
A: Its inhibition is -13.9% (inactive).

Q: Which inhibition does the source give for O=C(NCC1CCN(S(=O)(=O)c2ccccc2)CC1)Nc1ccccc1 here?
A: The inhibition was 10.3% (inactive).

Q: For O=C(N/N=C/c1cccc(O)c1)c1ccccc1O, which inhibition is on record?
A: Its inhibition is -7.64% (inactive).

Q: For Cc1ccc(Cn2ccc(=O)c(OCc3ccccc3)c2C)cc1, which inhibition is on record?
A: Its inhibition is 1.78% (inactive).

Q: With Cc1ccc(Cn2ccc(=O)c(Cc3c(Cl)cccc3Cl)c2C)cc1 as the compound, how does the inhibition read?
A: The inhibition was 0.62% (inactive).

Q: With CC(C)=Nc1ccccc1C1COC(=O)C1=N (stereo unspecified) as the compound, how does the inhibition read?
A: Its inhibition is -1% (inactive).

Q: For COc1ccccc1NC(=O)O/N=C(\N)c1ccccc1, which inhibition is on record?
A: The inhibition was 11.1% (inactive).

Q: Which inhibition does the source give for Cc1nc(CC(=O)c2ccc(O)c(C)c2O)cs1 here?
A: Its inhibition is 7.54% (inactive).

Q: With O=C(CSc1ccc2ccccc2n1)N1CCC(c2noc3ccc(F)cc23)CC1 as the compound, how does the inhibition read?
A: The inhibition was -2.15% (inactive).

Q: For Cc1nnc(SCC(=O)N2CCC(c3noc4ccc(F)cc34)CC2)s1, which inhibition is on record?
A: The inhibition was -0.75% (inactive).

Q: Which inhibition does the source give for COC(=O)C[C@H]1c2cc(C(F)(F)F)ccc2S(=O)(=O)N1C1CCCC1 here?
A: Its inhibition is -3.21% (inactive).

Q: Which inhibition does the source give for O=C(Cc1ccc(Br)cc1)Nc1ccc(Cl)cc1 here?
A: The inhibition was -2.03% (inactive).
